Results reported in article PMC7862700, “An all-to-all approach to the identification of sequence-specific readers for epigenetic DNA modifications on cytosine”.

Columns and labels:
Test in all cases: DAPPL (digital affinity profiling via proximity ligation, sequencing); 10 mM Tris-HCl pH 7.5, 50 mM NaCl, 1 mM DTT, 4% glycerol, room temperature, 30 min; GST-TFs on glutathione beads, 16-mer random dsDNA library, 0.1% formaldehyde crosslink after washing; high values mean tight binding
Details in all cases: protein: recombinant; tags: N-terminal GST; dsDNA, one strand shown
FLI1 = target: T1, FLI1 (Homo sapiens, UniProt Q01543 1-452)
T1 sequence: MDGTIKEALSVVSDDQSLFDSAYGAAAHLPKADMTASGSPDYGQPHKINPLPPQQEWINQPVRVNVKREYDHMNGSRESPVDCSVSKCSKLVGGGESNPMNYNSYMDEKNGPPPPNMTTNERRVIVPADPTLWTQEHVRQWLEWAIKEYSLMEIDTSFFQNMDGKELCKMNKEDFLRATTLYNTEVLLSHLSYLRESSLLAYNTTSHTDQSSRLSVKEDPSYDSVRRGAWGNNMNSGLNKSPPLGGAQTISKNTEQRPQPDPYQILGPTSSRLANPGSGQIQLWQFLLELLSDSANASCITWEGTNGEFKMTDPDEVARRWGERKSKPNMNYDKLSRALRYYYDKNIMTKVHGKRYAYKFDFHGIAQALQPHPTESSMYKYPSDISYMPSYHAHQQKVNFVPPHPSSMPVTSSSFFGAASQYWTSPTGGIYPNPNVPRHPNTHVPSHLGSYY
In short: (§1)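 Human transcription factors were made in yeast as GST fusions, captured on glutathione beads and barcoded with DNA. With a tag-only sample included, the pool was incubated with 200 nmole of a random double-stranded 16-mer DNA library in Tris/NaCl/DTT/glycerol buffer at room temperature for 30 min, then crosslinked with 0.1% formaldehyde after washing, ligated by proximity, amplified and sequenced. For binding signal, each hexamer's read frequency for a factor is divided by its frequency for the tag-only sample.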

ELK1 = target: T2, ELK1 (Homo sapiens, UniProt P19419 1-428)
T2 sequence: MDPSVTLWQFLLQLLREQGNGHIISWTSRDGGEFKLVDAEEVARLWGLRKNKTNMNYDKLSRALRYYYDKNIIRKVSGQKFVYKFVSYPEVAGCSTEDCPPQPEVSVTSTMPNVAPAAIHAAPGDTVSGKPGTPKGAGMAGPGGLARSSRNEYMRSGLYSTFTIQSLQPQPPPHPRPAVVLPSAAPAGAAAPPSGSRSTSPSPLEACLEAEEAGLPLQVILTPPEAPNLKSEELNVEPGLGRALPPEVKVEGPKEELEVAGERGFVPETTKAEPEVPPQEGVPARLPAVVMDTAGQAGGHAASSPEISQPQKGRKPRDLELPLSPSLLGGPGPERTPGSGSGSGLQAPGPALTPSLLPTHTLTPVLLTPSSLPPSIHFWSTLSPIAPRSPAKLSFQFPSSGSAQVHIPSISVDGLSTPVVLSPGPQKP
In short: as §1

ELF1 = ELF1 (Homo sapiens, UniProt P32519 1-619)
In short: as §1

EHF = target: T3, EHF (Homo sapiens, UniProt Q9NZC4 1-300)
T3 sequence: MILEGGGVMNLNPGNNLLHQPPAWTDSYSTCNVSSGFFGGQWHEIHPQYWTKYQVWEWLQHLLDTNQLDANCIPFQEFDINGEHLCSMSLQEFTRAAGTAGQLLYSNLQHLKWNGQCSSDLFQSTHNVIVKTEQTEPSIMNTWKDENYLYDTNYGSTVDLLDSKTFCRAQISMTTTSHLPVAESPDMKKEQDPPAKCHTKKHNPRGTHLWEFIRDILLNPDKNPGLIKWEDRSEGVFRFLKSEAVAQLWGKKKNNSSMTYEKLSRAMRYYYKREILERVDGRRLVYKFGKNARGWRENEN
In short: as §1

ELK4 = target: T4, ELK4 (Homo sapiens, UniProt P28324-2 1-405)
T4 sequence: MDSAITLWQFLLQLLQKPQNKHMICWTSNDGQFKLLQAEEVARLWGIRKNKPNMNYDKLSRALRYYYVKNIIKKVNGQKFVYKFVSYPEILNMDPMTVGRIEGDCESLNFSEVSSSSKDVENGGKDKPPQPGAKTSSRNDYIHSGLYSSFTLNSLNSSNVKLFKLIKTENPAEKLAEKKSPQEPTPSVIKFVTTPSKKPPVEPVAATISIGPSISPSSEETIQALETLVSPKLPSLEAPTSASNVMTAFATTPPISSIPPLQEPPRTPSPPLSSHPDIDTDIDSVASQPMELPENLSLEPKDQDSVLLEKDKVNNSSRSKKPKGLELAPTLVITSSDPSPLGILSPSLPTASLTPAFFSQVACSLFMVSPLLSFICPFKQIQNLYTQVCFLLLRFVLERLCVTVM
In short: as §1

ETV2 = target: T5, ETV2 (Homo sapiens, UniProt O00321 1-342)
T5 sequence: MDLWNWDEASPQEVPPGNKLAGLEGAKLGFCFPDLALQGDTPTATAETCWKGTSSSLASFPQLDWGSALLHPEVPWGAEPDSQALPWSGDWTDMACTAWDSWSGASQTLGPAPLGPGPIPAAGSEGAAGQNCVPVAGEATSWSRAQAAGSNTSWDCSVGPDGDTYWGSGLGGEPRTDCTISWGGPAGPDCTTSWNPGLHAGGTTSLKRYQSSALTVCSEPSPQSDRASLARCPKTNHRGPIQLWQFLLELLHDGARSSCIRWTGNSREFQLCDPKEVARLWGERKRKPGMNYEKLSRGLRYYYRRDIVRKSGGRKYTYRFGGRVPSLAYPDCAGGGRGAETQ
In short: as §1

ELF3 = target: T6, ELF3 (Homo sapiens, UniProt P78545 1-371)
T6 sequence: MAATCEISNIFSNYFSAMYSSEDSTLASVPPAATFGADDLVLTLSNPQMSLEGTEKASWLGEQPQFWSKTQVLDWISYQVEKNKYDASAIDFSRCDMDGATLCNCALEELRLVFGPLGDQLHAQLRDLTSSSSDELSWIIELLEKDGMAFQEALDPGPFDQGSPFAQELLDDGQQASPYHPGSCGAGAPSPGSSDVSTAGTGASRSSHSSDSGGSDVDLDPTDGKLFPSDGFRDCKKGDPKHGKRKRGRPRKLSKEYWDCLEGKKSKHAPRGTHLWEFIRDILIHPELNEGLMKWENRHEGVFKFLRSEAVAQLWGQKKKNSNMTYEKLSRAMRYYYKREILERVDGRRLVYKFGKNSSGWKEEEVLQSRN
In short: as §1

ETV7 = target: T7, ETV7 (Homo sapiens, UniProt Q9Y603 1-341)
T7 sequence: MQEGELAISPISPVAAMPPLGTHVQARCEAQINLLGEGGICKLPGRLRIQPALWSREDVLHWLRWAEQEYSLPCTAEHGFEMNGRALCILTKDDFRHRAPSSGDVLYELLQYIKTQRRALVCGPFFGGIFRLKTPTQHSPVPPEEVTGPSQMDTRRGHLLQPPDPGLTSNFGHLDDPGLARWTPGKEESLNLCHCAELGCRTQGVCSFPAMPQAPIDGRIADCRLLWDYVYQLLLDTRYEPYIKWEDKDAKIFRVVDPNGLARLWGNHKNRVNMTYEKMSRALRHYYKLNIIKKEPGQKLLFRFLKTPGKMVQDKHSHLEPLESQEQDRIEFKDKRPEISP
In short: as §1

ELF4 = ELF4 (Homo sapiens, UniProt Q99607 1-663)
In short: as §1

ETV1 = ETV1 (Homo sapiens, UniProt P50549 1-477)
In short: as §1

ERF = target: T8, ERF (Homo sapiens, UniProt P50548 1-548)
T8 sequence: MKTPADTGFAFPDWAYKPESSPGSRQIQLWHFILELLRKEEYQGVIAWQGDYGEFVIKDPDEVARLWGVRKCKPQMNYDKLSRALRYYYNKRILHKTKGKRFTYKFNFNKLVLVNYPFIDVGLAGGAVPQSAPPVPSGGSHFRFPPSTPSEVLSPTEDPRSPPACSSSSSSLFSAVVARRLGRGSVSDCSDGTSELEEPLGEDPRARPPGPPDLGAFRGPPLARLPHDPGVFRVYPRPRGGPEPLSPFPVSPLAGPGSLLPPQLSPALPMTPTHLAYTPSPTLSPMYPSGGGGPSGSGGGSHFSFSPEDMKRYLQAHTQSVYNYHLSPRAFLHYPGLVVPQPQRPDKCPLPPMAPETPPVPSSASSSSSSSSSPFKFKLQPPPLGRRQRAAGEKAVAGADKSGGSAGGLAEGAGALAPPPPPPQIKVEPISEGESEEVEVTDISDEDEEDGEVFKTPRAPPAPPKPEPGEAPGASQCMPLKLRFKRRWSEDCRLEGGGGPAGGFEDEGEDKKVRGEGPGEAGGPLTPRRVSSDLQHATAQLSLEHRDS
In short: as §1

ETS2 = target: T9, ETS2 (Homo sapiens, UniProt P15036 1-469)
T9 sequence: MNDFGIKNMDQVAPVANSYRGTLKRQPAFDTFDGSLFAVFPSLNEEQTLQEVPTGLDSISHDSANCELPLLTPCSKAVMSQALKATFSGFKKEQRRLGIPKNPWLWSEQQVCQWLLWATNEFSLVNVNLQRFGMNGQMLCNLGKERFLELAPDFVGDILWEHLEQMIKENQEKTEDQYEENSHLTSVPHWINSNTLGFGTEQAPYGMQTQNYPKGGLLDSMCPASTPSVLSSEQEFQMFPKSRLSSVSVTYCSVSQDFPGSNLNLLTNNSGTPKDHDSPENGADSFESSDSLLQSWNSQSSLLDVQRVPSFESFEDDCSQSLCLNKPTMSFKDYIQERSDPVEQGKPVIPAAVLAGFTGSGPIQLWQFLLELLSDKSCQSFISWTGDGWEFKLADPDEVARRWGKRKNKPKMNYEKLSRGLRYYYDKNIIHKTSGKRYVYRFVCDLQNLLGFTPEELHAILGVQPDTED
In short: as §1

Chain of ELF1 (P32519 whole entry): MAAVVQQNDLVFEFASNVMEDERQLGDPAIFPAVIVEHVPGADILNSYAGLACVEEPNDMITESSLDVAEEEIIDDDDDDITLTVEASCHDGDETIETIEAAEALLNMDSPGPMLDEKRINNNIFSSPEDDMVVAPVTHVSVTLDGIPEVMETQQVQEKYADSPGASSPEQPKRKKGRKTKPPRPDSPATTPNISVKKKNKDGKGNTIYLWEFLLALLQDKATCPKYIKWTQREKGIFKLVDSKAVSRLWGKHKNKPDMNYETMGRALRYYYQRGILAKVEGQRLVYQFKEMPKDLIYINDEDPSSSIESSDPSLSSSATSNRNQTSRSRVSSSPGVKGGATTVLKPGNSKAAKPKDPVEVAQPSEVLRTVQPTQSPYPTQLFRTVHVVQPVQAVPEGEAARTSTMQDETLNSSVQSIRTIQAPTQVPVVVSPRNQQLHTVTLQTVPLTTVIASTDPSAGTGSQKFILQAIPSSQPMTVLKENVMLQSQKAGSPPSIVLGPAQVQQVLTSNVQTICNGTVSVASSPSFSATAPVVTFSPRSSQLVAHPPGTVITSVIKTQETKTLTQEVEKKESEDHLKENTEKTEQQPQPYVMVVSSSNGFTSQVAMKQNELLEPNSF
Chain of ELF4 (Q99607 whole entry): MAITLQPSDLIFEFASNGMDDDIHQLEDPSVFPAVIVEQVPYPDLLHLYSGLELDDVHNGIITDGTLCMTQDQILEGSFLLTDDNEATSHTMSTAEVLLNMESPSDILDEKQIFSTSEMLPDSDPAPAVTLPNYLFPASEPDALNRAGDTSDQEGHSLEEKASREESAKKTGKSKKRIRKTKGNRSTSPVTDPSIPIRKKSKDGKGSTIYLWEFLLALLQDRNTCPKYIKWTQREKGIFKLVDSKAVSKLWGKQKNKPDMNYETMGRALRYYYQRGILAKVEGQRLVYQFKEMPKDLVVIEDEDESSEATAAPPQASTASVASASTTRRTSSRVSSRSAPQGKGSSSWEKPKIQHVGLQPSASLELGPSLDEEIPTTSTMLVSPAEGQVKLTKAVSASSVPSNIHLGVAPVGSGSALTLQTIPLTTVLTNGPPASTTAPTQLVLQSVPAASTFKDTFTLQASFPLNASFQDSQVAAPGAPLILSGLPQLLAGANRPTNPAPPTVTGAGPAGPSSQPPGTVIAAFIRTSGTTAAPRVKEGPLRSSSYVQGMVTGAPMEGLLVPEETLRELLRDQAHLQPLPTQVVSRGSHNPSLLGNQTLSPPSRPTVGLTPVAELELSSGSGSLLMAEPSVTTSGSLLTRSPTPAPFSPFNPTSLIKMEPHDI
Chain of ETV1 (P50549 whole entry): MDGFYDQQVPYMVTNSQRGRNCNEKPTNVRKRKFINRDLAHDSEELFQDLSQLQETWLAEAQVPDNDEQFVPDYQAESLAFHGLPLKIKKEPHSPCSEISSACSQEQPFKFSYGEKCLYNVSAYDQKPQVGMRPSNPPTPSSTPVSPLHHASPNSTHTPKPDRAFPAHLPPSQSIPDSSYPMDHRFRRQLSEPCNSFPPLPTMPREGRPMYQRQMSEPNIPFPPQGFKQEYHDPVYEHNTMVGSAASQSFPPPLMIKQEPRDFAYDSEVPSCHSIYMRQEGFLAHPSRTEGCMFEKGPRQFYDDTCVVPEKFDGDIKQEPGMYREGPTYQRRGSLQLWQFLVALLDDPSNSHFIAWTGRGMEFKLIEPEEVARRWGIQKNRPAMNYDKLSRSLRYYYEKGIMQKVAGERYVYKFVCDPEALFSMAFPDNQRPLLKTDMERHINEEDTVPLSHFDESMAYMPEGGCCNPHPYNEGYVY

Sequence: GCCGTC
- binding signal (FLI1): 1.04 fold enrichment (6-mer frequency, TF over GST control)
- binding signal (ELK1): 1.03 fold enrichment (6-mer frequency, TF over GST control)
- binding signal (ELF1): 1.02 fold enrichment (6-mer frequency, TF over GST control)
- binding signal (EHF): 1.1 fold enrichment (6-mer frequency, TF over GST control)
- binding signal (ELK4): 1.1 fold enrichment (6-mer frequency, TF over GST control)
- binding signal (ETV2): 1.03 fold enrichment (6-mer frequency, TF over GST control)
- binding signal (ELF3): 1.17 fold enrichment (6-mer frequency, TF over GST control)
- binding signal (ETV7): 1.03 fold enrichment (6-mer frequency, TF over GST control)

Sequence: ATTGAG
- binding signal (FLI1): 1.08 fold enrichment (6-mer frequency, TF over GST control)
- binding signal (ELK1): 1.12 fold enrichment (6-mer frequency, TF over GST control)
- binding signal (ELF1): 1 fold enrichment (6-mer frequency, TF over GST control)
- binding signal (EHF): 1.01 fold enrichment (6-mer frequency, TF over GST control)
- binding signal (ELF4): 1.05 fold enrichment (6-mer frequency, TF over GST control)
- binding signal (ELF3): 1 fold enrichment (6-mer frequency, TF over GST control)
- binding signal (ETV1): 1.01 fold enrichment (6-mer frequency, TF over GST control)
- binding signal (ERF): 1.02 fold enrichment (6-mer frequency, TF over GST control)
- binding signal (ETS2): 1 fold enrichment (6-mer frequency, TF over GST control)
- binding signal (ETV7): 1.08 fold enrichment (6-mer frequency, TF over GST control)
